The values below come from PubChem BioAssay AID504332 (National Center for Advancing Translational Sciences (NCATS), 2011).

In all, about 350,000 compounds went through this assay and about 31,000 (8.9%) were called active. Where a call stands in place of a potency, no number is given. About 15% were inconclusive and are not listed. This excerpt belongs to a sample that is enriched for actives. A number with no mark means an inactive call. Calls come from the whole dose curve; as a rule, active = well fitted inhibition curve with a large enough effect; inconclusive = small, poorly fitted or top-dose-only effect; inactive = no such curve, though single readings can be large or run the other way.
Potency is the fitted concentration of half-maximal effect.

Sequence of Histone-lysine N-methyltransferase EHMT2 (Homo sapiens) (Q96KQ7 913-1193 limits assumed): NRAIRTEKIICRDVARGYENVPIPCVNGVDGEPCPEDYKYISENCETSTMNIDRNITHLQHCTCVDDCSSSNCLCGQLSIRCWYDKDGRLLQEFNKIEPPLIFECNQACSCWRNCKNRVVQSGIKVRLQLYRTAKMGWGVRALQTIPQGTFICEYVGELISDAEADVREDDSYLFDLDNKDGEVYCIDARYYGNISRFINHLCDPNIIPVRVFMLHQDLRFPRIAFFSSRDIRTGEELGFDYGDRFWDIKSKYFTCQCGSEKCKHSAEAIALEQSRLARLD

For this experiment, the target named is Histone-lysine N-methyltransferase EHMT2 (Homo sapiens) (UniProt Q96KQ7). The experiment in a line: qHTS Assay for Inhibitors of Histone Lysine Methyltransferase G9a. Note: nearly all actives have a fitted effect of over 75% in size. As to conditions: G9a H3K9 monomethylation, AlphaScreen, 2 h; series mostly up to 59 µM. The source says:
Methylated lysines, on the N-terminal tails of histone proteins serve as epigenetic markers to recruit factors that can then modify local chromatin structure to lead to functional consequences. G9a and other members of the SUV39 family of the SET domain-containing superfamily of histone lysine methyltransferases (HMT) have been identified to specifically methylate Lys9 of histone H3 (H3K9). G9a catalyzes the mono- and di-methylation of H3K9 in mammalian euchromatic regions, where the resulting H3K9me2 is indicative of transcriptional repression. […] The inhibition of G9a will result in transcriptional activation and work synergistically with DNA methyltransferase and histone deacetylase inhibitors, to kill cancer cells. This qHTS assay for identification of G9a inhibitors is a chemiluminescence based AlphaScreen (PerkinElmer). Methylation of biotinylated-histone peptide is measured through specific antibody-based detection, in conjunction with streptavidin-coated donor and anti-IgG antibody-coated acceptor beads. The method is particularly well suited for detection of inhibitors acting by the desired histone peptide competitive mechanism and is applicable to testing other HMTs. Although AlphaScreen has significant advantages with its utility in a variety of epigenetic target assays, the primary screening data provided in this deposition should be used with caution due to the prevalence of screening artifacts. An AlphaScreen counterscreen is highly recommended to be run against any putative actives to eliminate non specific artifacts. Alternatively, one can use other AlphaScreen assays in PubChem to filter out promiscuous hits. Quinn et al. A chemiluminescence-based method for identification of histone lysine methyltransferase inhibitors. Mol Biosyst 6(5): 782-8. 2010. PMID: 20567762 [2] Baell,Holloway. New substructure filters for removal of pan assay interference compounds (PAINS) from screening libraries and for their exclusion in bioassays. J Med Chem. 53(7):2719-40. 2010. PMID: 20131845 NIH Molecular Libraries Probe Production Network [MLPCN] NIH Chemical Genomics Center [NCGC] Structural Genomics Consortium (SGC) NIH Grant: 5U54 MH084681-02
To each well of a 1,536w plate, 2ul of HMT enzyme (final 20nM) were added, using a nanoliter dispenser. The G9a- and GLP-inhibitor BIX-01294 (CID: 25150857) are used as an intraplate control, with a 16-point titration in duplicate. A Kalypsys pin-tool transferred 23nl of library compound solution in DMSO to each well. Following a 15 min incubation of enzyme with compounds at room temperature, 1ul mixture of b-H3K9 peptide substrate (final 500nM) and SAM cofactor (final 20uM) were added. Reactions were allowed to proceed at room temperature for 2 hours. Methylated b-H3K9 peptide product was detected with 0.5 ug/mL rabbit polyclonal anti-monomethyl histone H3K9 antibody (Abcam Inc., Cambridge, MA) and 20 ug/mL each streptavidin-coated donor and anti-rabbit IgG acceptor AlphaScreen beads. Antibody and beads were added in a 1ul dispense, for a final volume of 4ul, and plates were incubated, protected from the light, for 10 min at room temperature. Microplates were then read on an EnVision multilabel plate reader using the 1,536 plate HTS AlphaScreen aperture (excitation time 80 ms, measurement time 240 ms).
As to `COc1ccc(Cn2ccc3nc(C)c(C(=O)Nc4ccc(C)c(F)c4)cc3c2=O)cc1`, the Potency result was “inactive”.
For `COc1cc(NC(=O)CN2CCN(S(=O)(=O)c3ccc(Br)cc3)CC2)cc(OC)c1`, the Potency entry is “inactive”.
Same read-out and setting: with `Cc1cccc(C(=O)N2CCc3cc(CNC(=O)Cc4ccc(F)cc4)ccc32)c1` the entry was “inactive”; with `CCN(CC)c1ccc(NS(=O)(=O)c2cc(-c3cc(C)no3)ccc2C)c(C)c1`, 3.16 µM (active).
Take `Cc1cc(Cl)ccc1OCC(=O)N(Cc1ccc(N(C)C)cc1)C1CCS(=O)(=O)C1` (stereo not drawn): the Potency is 10 µM (active).
Still for that read-out and setting: with `Cc1ccc(C(=O)c2ccc(N3CCN(C)CC3)c([N+](=O)[O-])c2)cc1` the entry was “inactive”.
On to `O=C(Nc1nc2cc3c(cc2s1)OCCO3)c1cccc(S(=O)(=O)N2CCOCC2)c1`, for which the Potency entry was “inactive”.
On the same count and under the same terms, with `Cc1cc(C)cc(NC(=O)CCS(=O)(=O)c2cc3c4c(c2)CCN4C(=O)CC3)c1` the entry was “inactive”.
`CC(=O)NC(CC(=O)O)c1ccc(F)cc1` (stereo not drawn): the activity, negative = inhibition was -46.2% [at 102 µM].
For `CCOC(=O)C1CCN(C(=O)COC(=O)C2CCN(S(=O)(=O)c3ccc4c(c3)OCCO4)CC2)CC1`, the Potency result was “inactive”.
Still for that read-out and setting: with `CCc1ccccc1NC(=O)CSc1nc(C)c(C(=O)Nc2ccccc2)c(-c2ccc(Cl)cc2)c1C#N` the entry was “inactive”.
On to `Cc1nn(Cc2ccccc2)c(C)c1C(=O)NCCCN1CCCC1=O`, for which the activity, negative = inhibition was 10.5% [at 12.7 µM].
As to `COc1ccc(CCNC(=O)CCCCn2c(=O)c3ccccc3n(Cc3ccccc3C)c2=O)cc1OC`, the Potency result was “inactive”.
Same read-out and setting: next, `COc1ccccc1OCC(O)CN1CCOCC1` (stereo not drawn): “inactive”; `CCc1ccc(NC(=O)C(=O)NNC(=O)c2cccs2)cc1`: “inactive”; `N#Cc1cccc(NC(=O)CN2CCCCCC2)c1`: “inactive”.
In the case of `Cc1cccc(-c2nc(CS(=O)CC(=O)NC(C)CCc3ccccc3)c(C)o2)c1` (stereo not drawn), the Potency entry is “inactive”.
Same read-out and setting: next, `Cc1ccc(-c2n[nH]c(=S)n2/N=C/c2cc3c(cc2[N+](=O)[O-])OCO3)cc1`: 1.26 µM (active); `O=C(NCCc1cccc(F)c1)C1CCCN(c2nc3ccccc3s2)C1` (stereo not drawn): “inactive”; `CN1CCN(C(=O)CCc2nc(-c3ccc(Cl)cc3)no2)CC1`: “inactive”.
On the same count and under the same terms, next, `Cc1ccccc1N1CC(C(=O)Nc2ccc3c(c2)OCO3)CC1=O` (stereo not drawn): “inactive”.
On the same count and under the same terms, next, `CCN(CC)c1ccc(NC(=O)CCc2nnc3ccc(N4CCCCC4)nn23)c(C)c1`: 44.7 µM (active); `CCN(CC)S(=O)(=O)c1ccc2c(c1)N(CC(=O)NCc1ccccc1)C(=O)CS2`: “inactive”.
On to `O=C(NCCc1ccco1)C(=O)NCCC1CCCCN1S(=O)(=O)c1ccccc1` (stereo not drawn), for which the activity, negative = inhibition is 10.9% [at 0.501 µM].
On the same count and under the same terms, next, `Cc1ccc(-c2nn(-c3ccccc3)cc2C(=O)NCCCN2CCCC2=O)cc1`: -28.8% [at 102 µM].
With `O=C(CSc1nc2[nH]ncc2c(=O)n1-c1ccccc1)N1CCCc2ccccc21`, the Potency is 8.91 µM (active).
Regarding `Cc1ccc2nc(-c3cccnc3)c(NC3CCCC3)n2c1`, the Potency entry was “inactive”.
Same read-out and setting: next, `Cc1ccc2[nH]cc(CCCN3C(=O)c4ccccc4C3=O)c2c1`: 44.7 µM (active).
The same measure, in the same setting: with `CN1CCN(c2ccc([N+](=O)[O-])c(Sc3nc4ccccc4[nH]3)c2)CC1` the figure was 10 µM (active); with `COc1cccc2c1cc1c(=O)n(CC(=O)N3CCN(c4cccc(Cl)c4)CC3)nc(C)n12`, “inactive”; with `Cc1ccc(Nc2c(-c3ccc(C)cc3)nc3cnccn23)cc1`, “inactive”.
Still for that read-out and setting: next, `COc1c(Cl)cc(C(=O)N(Cc2ccccc2F)C2CCS(=O)(=O)C2)cc1Cl` (stereo not drawn): “inactive”.
Consider `Cc1cccc(C)c1NC(=O)CNC(=O)c1ccc2c(c1)OCCO2`, for which the Potency entry is “inactive”.
Still for that read-out and setting: with `CN(C(=O)c1ccc2c(c1)N(Cc1cccc(Cl)c1)C(=O)c1ccccc1S2=O)C1CCCCC1` (stereo not drawn) the entry was “inactive”.
In the case of `CCc1ccc(C(=O)NN=C2CCCCCC2)s1`, the activity, negative = inhibition was 1.85% [at 102 µM].
Turning to `CC1(C)SC2c3ccccc3C(=O)N2[C@@H]1C(=O)NCc1ccco1` (stereo partly drawn), the Potency entry was “inactive”.
The same measure, in the same setting: with `O=C(NCCN1C(=O)C2C3C=CC(C3)C2C1=O)Nc1ccccn1` (stereo not drawn) the entry was “inactive”.
As to `CCOc1cc(/C=C2\C(=N)N3N=C(C)SC3=NC2=O)ccc1OCCOc1ccccc1`, the Potency result is “inactive”.
On to `CO[C@H]1[C@@H]2C=CO[C@@H](O[C@H]3O[C@@H](CO)[C@H](O)[C@@H](O)[C@@H]3O)[C@@H]2[C@@]2(CO)O[C@@H]12`, for which the activity, negative = inhibition was -4.51% [at 2.33 µM].
Consider `CCN(CC)CCNc1ncnc2c1cnn2-c1cc(Cl)ccc1C`, for which the Potency entry was “inactive”.
As to `Cc1c2cnn(-c3ccccc3)c(=O)c2c(C)n1CCCC(=O)N1CCN(C)CC1`, the Potency is 79.4 µM (active).
On the same count and under the same terms, with `C=CS(=O)c1sc(Cl)c(N2CCOCC2)c1[N+](=O)[O-]` (stereo not drawn) the figure was 1.58 µM (active).
Turning to `COc1ccc(C(=O)Nc2onc3c2CCCC3)cc1`, the Potency result was “inactive”.
On the same count and under the same terms, next, `COc1ccc(-c2cc(-c3nc(-c4cc(OC)c(OC)c(OC)c4)no3)[nH]n2)c(OC)c1`: “inactive”.
`COc1ccc(S(=O)(=O)N2CCCCC2)cc1NC(=O)C1CC(=O)N(c2ccc3c(c2)OCCO3)C1` (stereo not drawn): the Potency entry was “inactive”.
As to `Cc1ccc(Cn2c(=O)n(Cc3nc(-c4ccccc4)no3)c(=O)c3cc4c(cc32)OCO4)cc1`, the Potency entry was “inactive”.
Same read-out and setting: next, `N#CC1=C(N)Oc2n[nH]c(CSc3ccccc3)c2C12C(=O)Nc1ccccc12` (stereo not drawn): “inactive”.
In the case of `Cc1cccc(C(=O)N2CCCN(C(=O)c3cccc(C)c3)CC2)c1`, the activity, negative = inhibition is -5.03% [at 12.7 µM].
